From PubChem BioAssay AID796 (Columbia University Molecular Screening Center, 2007)
Screen size: about 94,000 compounds; about 410 (0.44%) were called active.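 The calls were made as follows: active = inhibition above about 30% together with a positive call from visual inspection of the well image (limit read from the data); inconclusive = inhibition above a set limit but visual check negative; inactive = inhibition not above a set limit, visual check negative.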 Shown is part of a subset that was picked to be rich in actives.

Assay: inhibitors of IL-1B driven NFkB p65 nuclear import, primary screen, imaging, HUVEC, IL-1B stimulus, high-content imaging (AID 796);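 also: nuclear over cytoplasmic p65 intensity ratio measured by imaging; 0% = IL-1B stimulated DMSO wells and 100% = unstimulated DMSO wells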
Settings: HUVEC IL-1B NFkB p65 nuclear translocation imaging; at 2 µM; hits give high values
With `COc1ccc(CC(=O)Nc2ccc(-c3nnc(-c4ccc(C)cc4)o3)cc2)cc1` the inhibition was -3.1% (inactive). For `CCCc1ccc(-c2c(C)sc(NC(=O)c3ccnn3C)c2C#N)cc1`, the inhibition was 3.3% (inactive). For `CCOc1ccc(Nc2nc(Cc3nnc(SCC(=O)NC4CCCC4)n3C)cs2)cc1`, the inhibition was -8.9% (inactive). For `Cc1cccc(NC(=O)c2ccccc2NC(=O)C(C)(C)C)n1`, the inhibition was -6.8% (inactive). In the case of `Cc1cc2c(c(=O)n1C)C(C(C)C)C(C#N)=C(N)O2` (configuration not stated), the inhibition is reported as 3.4% (inactive). For `C=CCN1C(=O)C(Cc2cccc(Cl)c2)S/C1=N/N=C/c1ccco1` (configuration not stated), the inhibition was 6.5% (inactive). With `O=C1c2ccccc2C(=O)N1CCC(c1ccccc1)c1ccco1` (configuration not stated) the inhibition was -2.1% (inactive). With `CCc1ccc(/C=N/NC(=O)c2ccc(OC3CCCC3)cc2)s1` the inhibition was 0.3% (inactive). For `COc1ccc(OCC(=O)N2CCN(C(=O)c3cccs3)CC2)cc1`, the inhibition was 42.9% (active). In the case of `CCOC(=O)c1cc(NC(=O)c2ccc(Cl)cc2)c(=O)oc1-c1ccccc1`, the inhibition is reported as -5.2% (inactive). In the case of `Nc1nc(Br)c2ccccc2c1-c1ccc(F)cc1`, the inhibition is reported as -12.8% (inactive). With `CC(C)C(NS(=O)(=O)c1cccs1)C(=O)Nc1nc(C(C)(C)C)cs1` (configuration not stated) the inhibition was 1.6% (inactive). In the case of `COC(=O)C1(O)CC(C(C)C)=NN1C(=O)c1ccc(Cl)cc1` (configuration not stated), the inhibition is reported as -3.2% (inactive). For `O=C(/C=C/Sc1ncn[nH]1)c1ccc(Cl)cc1`, the inhibition was 47.7% (active). In the case of `Cc1cccc(-n2nc3c(c2NC(=O)c2ccc(Br)o2)CSC3)c1C`, the inhibition is reported as 0% (inactive). For `CCOc1ccccc1NC(=O)C1CCN(S(=O)(=O)c2c(C)nn(C)c2C)CC1`, the inhibition was 13.5% (inactive). In the case of `CC(C)(CNCC(O)c1ccccc1)N1CCOCC1` (configuration not stated), the inhibition is reported as -8.1% (inactive). In the case of `Cc1cc(=O)oc2cc(OC(C)C(=O)Nc3ccc(N4CCOCC4)cc3)ccc12` (configuration not stated), the inhibition is reported as 22.6% (inactive). In the case of `O=C(NCc1ccccc1Cl)c1csc2c1CCCCC2`, the inhibition is reported as 6.8% (inactive). With `CCN(CC)CCNc1ccc(Cl)cc1[N+](=O)[O-]` the inhibition was -11.6% (inactive). With `COc1ccc(C2CC(c3cccs3)=Nc3ccccc3S2)cc1OC` (configuration not stated) the inhibition was -4% (inactive). In the case of `Cn1c(CO)cnc1SCc1ccccc1`, the inhibition is reported as -4.6% (inactive). For `CC1=NN(Cc2ccccc2)C(=O)/C1=C/c1ccc(N(C)C)cc1`, the inhibition was -0.4% (inactive). With `COc1ccc(S(=O)(=O)Nc2ccc(F)cc2)c(C)c1C` the inhibition was 74% (active). In the case of `CC(C)NC(=O)C(=O)N/N=C/c1ccco1`, the inhibition is reported as -6.9% (inactive). With `c1ccc(-n2nc3ccccc3n2)cc1` the inhibition was 18% (inactive). For `O=C(CSc1nnnn1C1CCCC1)Nc1ccc2c(c1)OCCO2`, the inhibition was -42.7% (inactive).
